Results as given in ChEMBL document CHEMBL4513216, “Probing the Open Global Health Chemical Diversity Library for Multistage-Active Starting Points for Next-Generation Antimalarials” (ACS Infect Dis, 2020).
Hit rate of the full screen: of about 69,000 compounds, about 8,600 (12%) showed an effect of 50% or more. Many of the other results were omitted from the sample, so strong results are more common in it than they were.

What follows are molecules tested on Plasmodium berghei (assay: Screen against P. berghei liver stage (PbLuc), transformed with Luciferase, at 10uM). Settings: tested at 10 uM.
Format: functional, HepG2

First: Cc1ccc(OC2CCN(S(=O)(=O)N(C)C)CC2)nc1
Second: CC(=O)c1ccc(S(=O)(=O)Nc2cnn(C3CCOCC3)c2)cc1
The INHIBITION of the first is higher: 35.4% for the first, -24.1% for the second.

First: CCOc1cc(-c2cc(=O)n3c(n2)CCCCC3)ccc1O
Second: Cc1cnc(C)c(Oc2ccc(CN3CCCC3)cc2Cl)n1
The INHIBITION of the first is lower: -6.09% for the first, 89.4% for the second.

Going from `CCC(=O)NCc1cc(Br)c(OC)c(OC)c1` to `CCCC(=O)NCc1cc(Br)c(OC)c(OC)c1`, the INHIBITION falls from -4.74% to -26.1%.

First: CCS(=O)(=O)NCc1cc(Br)c(OC)c(OC)c1
Second: COc1ccc(C(N)=O)cc1NCc1ncc(C(C)(C)C)o1
The INHIBITION of the first is higher: 51.3% for the first, 15.7% for the second.

Compared with `CC(=O)NCCOc1c(Cl)cccc1Cl`, `CCCS(=O)(=O)NCC(O)c1c(Cl)cccc1Cl` (centres undefined) is lower in INHIBITION: 22% for the first, 0.87% for the second.

First: CN(Cc1cnn(C)c1)C(=O)CCC(=O)c1ccc2c(c1)OCCO2
Second: Cn1cc(C(=O)NCc2cncc3c2CCN(CC2CC2)C3)cn1
The INHIBITION of the first is lower: 5.48% for the first, 28.5% for the second.

Going from `CCc1cc(C(F)(F)F)n2nc(C3CCCN3C3CCSCC3)cc2n1` (centres undefined) to `Cc1nn(C)c2ncc(CN3CCCCCC3)cc12`, the INHIBITION rises from 18.95% to 44.9%.

Going from `Cc1cc(N2CCCC(c3n[nH]c4ncccc34)C2)ncn1` (centres undefined) to `CCn1c(C2CCCN(Cc3cc(C)cc(C)c3)C2)nn(C)c1=O` (centres undefined), the INHIBITION falls from 26.3% to -17.8%.

Compared with `Cc1nc(CN2C[C@@H]3CN(C(=O)C4(C#N)CC4)C[C@@H]3C2=O)cs1`, `COc1ccc(CN2CCC3(CC2)C(C(=O)O)CC(=O)N3C)cc1Cl` (centres undefined) is higher in INHIBITION: -20.2% for the first, 39.9% for the second.

First: COc1ccc(OCCNc2cccc(C(=O)N3CCOCC3)c2)cc1
Second: COc1ccc(CC(=O)NCCNS(=O)(=O)c2ccc(C)cc2)cc1
The INHIBITION of the first is higher: -12.5% for the first, -57.5% for the second.

Compared with `Cc1cc(CN2CCCC2)cc(Oc2nc(C)cnc2C)c1`, `Cc1cnc(C)c(Oc2ccc(Cl)c(CN3CCCC3)c2Cl)n1` is higher in INHIBITION: 89.4% for the first, 90.3% for the second.

Compared with `COC(=O)CC1CN(Cc2c(Cl)ccc3cccnc23)CCO1` (centres undefined), `O=C(Cn1ccc2ccc(Cl)cc21)/N=c1\[nH]nc(C2CCCO2)s1` (centres undefined) is higher in INHIBITION: -14.2% for the first, 39.7% for the second.

First: c1cc(-c2cn[nH]c2)ccc1CN1CCCCC1
Second: NC(=O)c1cncc(Oc2cccc(CN3CCCC3)c2Cl)n1
The INHIBITION of the first is lower: 10.6% for the first, 24.4% for the second.

First: OC1CCN(CCCNc2nccc(C3CCCC3)n2)CC1
Second: CN(Cc1nccn1C)C1CCCN(CCCc2ccccc2)C1 (centres undefined)
The INHIBITION of the first is lower: 31.4% for the first, 43.7% for the second.

Going from `CC(O)CN1CCN(Cc2cccc(C(=O)N3CCCCC3)c2)CC1` (centres undefined) to `COc1ccccc1CCNC(=O)CC1(Cn2cnnn2)CCCCC1`, the INHIBITION rises from 37.9% to 48.2%.

First: O=C(c1cscn1)N1CCc2[nH]nc(Nc3ccccc3)c2C1
Second: CN(C(=O)NCc1nccn1Cc1ccccc1)C1CC1
The INHIBITION of the first is lower: -15.625% for the first, 46.4% for the second.

Compared with `Cc1ccccc1CN(CCN(C)C)Cc1ccc(O)c(C(=O)O)c1`, `Cn1ccnc1CN(CCO)Cc1ccc(C(F)(F)F)cc1` is higher in INHIBITION: 29.2% for the first, 29.8% for the second.

Compared with `CCc1nnsc1-c1nc(C(C)C)nn1-c1ccc2c(c1)OCO2`, `Cc1nonc1-c1nc(C(C)C)nn1-c1ccc2c(c1)OCO2` is higher in INHIBITION: 12.4% for the first, 82% for the second.

Compared with `CC(C)c1nc(-c2ccc(=O)[nH]n2)n(-c2ccc3c(c2)OCO3)n1`, `CC(C)Cc1cc(NC(=O)c2ccc(=O)[nH]n2)n(C)n1` is higher in INHIBITION: 25.5% for the first, 40.3% for the second.

Compared with `CN(C)c1nc(CNC(=O)N[C@H](CO)c2ccccc2)cs1`, `CC(C)Cc1cc(NC(=O)c2ccccc2)n(C)n1` is higher in INHIBITION: -42% for the first, 10% for the second.

First: CC(C)Cc1cc(NC(=O)c2n[nH]c3ccccc23)n(C)n1
Second: Cc1nc(-c2ccccc2)n(CC(=O)NC(C)C)n1
The INHIBITION of the first is higher: 56.6% for the first, 31.2% for the second.

Compared with `COC(CNC(=O)C1CCCC1)c1ccc(C)s1` (centres undefined), `CC(C)N1CCC(Cc2cncc(-c3cc(F)ccc3C(=O)O)n2)CC1` is higher in INHIBITION: 24.7% for the first, 41.2% for the second.

Compared with `COc1cc(C(=O)N2CCCC2c2noc(C(C)C)n2)on1` (centres undefined), `COc1ccc(-c2c[nH]c(C3CC(=O)N(CC(C)C)C3)n2)cc1` (centres undefined) is lower in INHIBITION: -2.143% for the first, -15% for the second.

First: CN(CCCc1ccc(C(F)(F)F)cc1)Cc1nccn1C
Second: COc1ccc(CC(=O)NCCCc2nnc3nc(C)cc(C)n23)cc1
The INHIBITION of the first is higher: 66.8% for the first, 52.7% for the second.

First: CC(C)CN1CC(c2nc(-c3ccc(F)cc3)c[nH]2)CC1=O (centres undefined)
Second: CC(C)CN1CC(c2nc(-c3ccsc3)c[nH]2)CC1=O (centres undefined)
The INHIBITION of the first is lower: 27.5% for the first, 53.3% for the second.

Compared with `CCN(CCNS(=O)(=O)N1CCOCC1)C(=O)OC(C)(C)C`, `COc1ccc(S(=O)(=O)NCCCc2nnc3nc(C)cc(C)n23)cc1` is higher in INHIBITION: 41.3% for the first, 74.6% for the second.

First: Cc1cc(C)n2c(CCCNS(=O)(=O)c3cccs3)nnc2n1
Second: Cc1cc(C)n2c(CCCNS(=O)(=O)c3ccccc3)nnc2n1
The INHIBITION of the first is lower: 31.3% for the first, 34.6% for the second.

Going from `Cc1cc(C)n2c(CCCNS(=O)(=O)c3ccc(F)cc3)nnc2n1` to `CCc1nc(CCNC(=O)Nc2cc(C(N)=O)ccc2OC)cs1`, the INHIBITION falls from 15.4% to -10.8%.

Going from `CCn1nc(C)c2c1cnn2CC(=O)NC(C)c1cccc(OC)c1` (centres undefined) to `COc1ccc(NC(=O)CCn2nc(-c3cccs3)oc2=O)cc1OC`, the INHIBITION falls from 49.9% to -22.9%.

Compared with `Cc1nnc([C@@H]2CC[C@@H]3[C@@H](CCN3C3CCC3)O2)o1`, `Cc1nnc([C@@H]2CC[C@@H]3[C@@H](CCN3C3CCOCC3)O2)o1` is higher in INHIBITION: 23.3% for the first, 60.3% for the second.

Compared with `Cc1nnc([C@@H]2CC[C@@H]3[C@@H](CCN3CC3CCOCC3)O2)o1`, `COc1ccc(C(N)=O)cc1NCc1nc(-c2cccs2)oc1C` is higher in INHIBITION: -13.7% for the first, 68% for the second.

First: CCCNC(=O)COc1ccc(-c2ccccc2)nc1
Second: COc1ccc(C(N)=O)cc1NCc1ncc(-c2cccs2)o1
The INHIBITION of the first is lower: -91.3% for the first, 69.7% for the second.

First: O=C(Cn1cc(I)cn1)Nc1cccnc1
Second: COc1ccc(C(N)=O)cc1NCc1noc(-c2ccsc2)n1
The INHIBITION of the first is lower: 4.74% for the first, 9.06% for the second.

Going from `CNC(=O)c1ccc(OC)c(NCc2noc(-c3ccsc3)n2)c1` to `CNC(=O)c1ccc(OC)c(NCc2noc(-c3cccs3)n2)c1`, the INHIBITION rises from -48.5% to 10%.

For `CNC(=O)c1ccc(OC)c(NCc2ncc(-c3cccs3)o2)c1`, the INHIBITION was 61.1%.
